RORg inh: ROR gamma (mouse) transcription inhibition; Drosophila S2 Gal4-RORgamma UAS-luciferase reporter, 20 h; Potency, µM (highest dose often 53.6 µM), for inactives: at the top dose activity change, negative = inhibition, hits mostly inhibitors; hit rate 5.4% among 310,000; AID 2551; note: potency is the fitted concentration of half-maximal effect; nearly all actives have a fitted effect of over 60% in size
Target sequence (P51450 whole entry, looked up, the tested form may be a part): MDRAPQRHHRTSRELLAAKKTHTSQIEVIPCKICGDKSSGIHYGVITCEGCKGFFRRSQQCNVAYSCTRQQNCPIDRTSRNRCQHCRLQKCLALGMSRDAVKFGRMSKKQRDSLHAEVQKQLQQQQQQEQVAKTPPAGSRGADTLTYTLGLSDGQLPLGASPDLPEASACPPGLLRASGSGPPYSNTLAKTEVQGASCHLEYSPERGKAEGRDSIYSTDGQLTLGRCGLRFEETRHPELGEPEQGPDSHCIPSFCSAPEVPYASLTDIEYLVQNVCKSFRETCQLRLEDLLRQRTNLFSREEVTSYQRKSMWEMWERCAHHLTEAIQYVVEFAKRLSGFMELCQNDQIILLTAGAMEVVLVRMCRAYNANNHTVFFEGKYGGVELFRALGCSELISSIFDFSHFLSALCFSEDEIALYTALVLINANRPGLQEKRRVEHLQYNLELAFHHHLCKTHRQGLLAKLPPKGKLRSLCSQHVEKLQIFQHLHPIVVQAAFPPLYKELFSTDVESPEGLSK
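Using a luciferase readout, inhibitors were identified by reduced reporter activity in Drosophila cells coexpressing a copper-inducible Gal4–ROR gamma fusion and UAS-driven Photinus luciferase, incubated 20 hr after 700 uM copper sulfate.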
IL-1B inflam inh: blocks inflammasome-driven IL-1 beta release; AID 743279; activity change, % at 57.5 µM; hit rate 4.7% among 360,000; THP-1 LPS/ATP IL-1B secretion, AlphaLISA, 16 h; active compounds read low; in the data active = activity change below about -50%; inconclusive = mostly about -30% to -49%
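THP-1 cells pretreated 1 hr with compounds (up to 57.5 uM final), then stimulated with LPS (250 ng/mL final) plus ATP (1.25 mM final); secreted IL-1B measured by AlphaLISA after 16 hr, decreased signal indicating inhibition.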
DT40 TDP1 CPT: DT40-hTDP1 cell growth loss with CPT; chicken DT40 Tdp1-/-;hTDP1 cells + 20 nM CPT, ATP luminescence, 48 h; Potency, µM (titrated, usually from 46.2 µM), without a hit: top-dose activity change, negative = growth inhibition, actives largely listed as inhibitors; hit rate 12% among 420,000; note: potency is the fitted concentration of half-maximal effect; nearly all actives have a fitted effect of over 55% in size
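Chicken DT40 Tdp1-/- cells complemented with human TDP1, 400 cells/well, exposed to compounds plus 20 nM camptothecin for at least 48 h at 37 C; viability read as ATP content by CellTiter-Glo luminescence.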
LDHA block: inhibitors of human lactate dehydrogenase A; P00338; purified LDHA, NADH/diaphorase-resazurin fluorescence; active compounds read low; activity change, % (values are at about 110 or 230 µM); hit rate 0.15% among 480,000; AID 1347041; in the data active = activity change below about -30%; inconclusive = mostly about -25% to -30%;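 note: plate controls were DMSO wells for no effect and wells without enzyme for full effect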
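Enzyme activity of human lactate dehydrogenase 5 (2 nM; 0.06 mM NADH, 0.2 mM pyruvate, 5 min, RT) is measured via a resazurin/diaphorase fluorescence readout of residual NADH.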
Gal4-VP16 FLuc: inhibits Gal4-VP16 luciferase reporter, ROR gamma counter-screen; Potency, µM (titrated, usually from 53.6 µM), for the others: top-dose activity, negative = inhibition, hits mostly inhibitors; AID 2546; Drosophila S2 Gal4-VP16 UAS-luciferase, luminescence, 20 h; hit rate 3.5% among 310,000;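 note: Gal4-VP16 expression switched on by copper sulfate through the metallothionein promoter; potency is the fitted concentration of half-maximal effect; nearly all actives have a fitted effect of over 50% in size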
TDP1 cell noCPT: qHTS for Inhibitors of human tyrosyl-DNA phosphodiesterase 1 (TDP1): qHTS in cells in absence of CPT. DT40 Tdp1-/- hTDP1 cells, no CPT, ATP luminescence, 48 h. Potency, µM (highest dose often 46.2 µM), inactives show at the highest dose activity change, negative = growth inhibition, usual class: inhibitors. hit rate 15% among 420,000. AID 686978, 2013; note: potency is the fitted concentration of half-maximal effect; nearly all actives have a fitted effect of over 55% in size
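Readout: luminescence from CellTiter-Glo after 30 min in the dark at RT. Cells: DT40 Tdp1-/- with stable hTDP1, 400/well. Exposure: compounds alone, ≥48 hr, 37 °C.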
* = called active by the depositor; ? = inconclusive; . = no result shown; [ ] = dose if it differs, or a comment. Shown are actives, neighbours in structure and some others; about 18% of the full set was active somewhere. Unless noted, calls come from the whole dose curve; as a rule, active = well fitted curve in the direction sought with a large enough effect; inconclusive = small, poorly fitted or top-dose-only effect, or another doubt; inactive = no such curve, though single readings can be large; an effect the other way counts as inactive or inconclusive. Unless noted, % is set by controls: 0 for no effect and ±100 for the full control effect.

SMILES	RORg inh	IL-1B inflam inh	DT40 TDP1 CPT	LDHA block	Gal4-VP16 FLuc	TDP1 cell noCPT
CC(C)(C)c1ccc(/C=N/OCC(=O)NCc2ccccc2)cc1	?	5	?	5	?	?
C=CCn1c(N2CCN(c3ccccc3)CC2)nc2c1c(=O)n(C)c(=O)n2C	.	.	.	-1	.	.
CNC(=S)N1N=C(c2ccccc2)CC1c1ccc(OC)c(OC)c1 (stereo not given)	-26%	43	-17%	-8	2%	-27%
CCN1CCCC1CN(Cc1cc2ccc(C)cc2[nH]c1=O)C(=S)Nc1cccc(OC)c1 (stereo not given)	-35%	-77*	?	2	-19%	29µM*
CC1Cc2ccccc2N1S(=O)(=O)c1cccc(C(=O)N2CCCCC2)c1 (stereo not given)	.	?	21µM*	-2	.	16µM*
Cn1c(C(=O)NCCCN2CCCCCC2)cc2c(=O)n(C)c3ccccc3c21	-1%	-29	18µM*	2	-9%	?
COc1ccc2nc(C)c(C(=O)NC34CC5CC(CC(C5)C3)C4)cc2c1	.	.	.	1	.	.
O=C1Nc2ccc(Br)cc2C1(O)c1ccccc1 (stereo not given)	8%	42	3%	1	4%	0%
CC(C)(C)NC(=S)NCc1ccc2c(c1)OCO2	11µM*	14	-14%	-7	?	-11%
COc1cc(NC(=O)Cn2cc(S(=O)(=O)c3ccccc3)c(=O)c3ccc(C)nc32)cc(OC)c1	.	.	.	7	.	.
CN(CC(=O)OC(C)(C)C)C(=O)/C=C/c1cccc(C#N)c1	.	.	.	10	.	.
Oc1ccc(C[C@@H](CN2CCC[C@@H]2CN2C(=S)NC[C@@H]2Cc2ccccc2)N2C[C@H](Cc3ccccc3)N(CCc3ccccc3)C2=S)cc1	.	-17	16µM*	-16	.	18µM*
CCOC(OCC)c1cn(Cc2ccc(C(=O)c3ccccc3)cc2)nn1	?	41	23µM*	-3	18µM*	23µM*
CC(=O)Nc1ccc(-c2cn3cc(C)ccc3n2)cc1	7.1µM*	-19	9%	-3	?	4%
O=C(CN1C(=O)CCC1=O)Nc1ccc(Cc2ccc(NC(=O)CN3C(=O)CCC3=O)cc2)cc1	15%	-69*	16%	0	-1%	8%
CC1CCCCC1NC(=O)CN(C)S(=O)(=O)c1cccc2cccnc12 (stereo not given)	0%	-16	-12%	-6	1%	?
COc1ccc(CNC(=O)CCCc2ccccc2)cc1	0%	15	-5%	-6	4%	-18%
CCC1CCc2c(sc(NC(=O)COCC(=O)O)c2C(=O)NCc2ccccc2)C1 (stereo not given)	.	.	.	-1	.	.
CC(C)(C)C(=O)Oc1ccc2c(=O)c(-c3ccccc3)coc2c1	.	.	.	-2	.	.
CC1(C)CC(=O)c2cc(-c3nc(-c4ccccc4)cs3)c(=O)[nH]c2C1	.	.	9.2µM*	-9	.	13µM*
CNC(=O)c1ccc(NC(=O)CN2CCc3cc(OC)c(OC)cc3C2c2ccccc2)cc1 (stereo not given)	.	.	.	14	.	.
COc1cccc(NC(=O)Nc2nnc(N3C(C)CCCC3C)s2)c1 (stereo not given)	15%	41	?	-5	26%	18µM*
Cc1ccsc1/C=C/C(=O)c1ccc(C2CCCCC2)cc1	.	.	.	-1	.	.
Cc1cccc(NC(=O)C2(C#N)C(c3ccccc3)C2(C)C(=O)c2ccccc2)c1 (stereo not given)	.	.	.	26	.	.
COCCNC(=O)C1CCCN(C(=O)Cc2cccc3ccccc23)CC1 (stereo not given)	.	13	2%	-1	.	-27%
SMILES	RORg inh	IL-1B inflam inh	DT40 TDP1 CPT	LDHA block	Gal4-VP16 FLuc	TDP1 cell noCPT
O=CNNC(=S)NCCc1ccccc1	.	.	.	-10	.	.
COc1ccc(CNc2cccc3[nH]c(C(F)(F)F)nc23)cc1OC	4%	-9	?	11	-16%	21µM*
COc1cc(Br)c(/C=N/O)cc1OC	.	.	.	6	.	.
C=CCn1cnc2c(c1=O)c1nc3ccccc3nc1n2/N=C/c1ccccn1	1%[10 µM]	-65*	16µM*	0	-25%	21µM*
COc1ccc(-c2cc3nc(-c4ccccc4)cc(N4CCN(C(=O)c5ccccc5)CC4)n3n2)cc1	.	32	15µM*	1	.	4.1µM*
CCc1ccc(NC(=O)N2CCOc3ccc(Cl)cc32)cc1	.	.	-19%	3	.	13µM*
CC(CCc1ccc(O)cc1)NCCC(c1ccccc1)c1ccccc1 (stereo not given)	?	-30	?	-17	-9%	5.2µM*
Cc1ccccc1-n1c(SCc2nc3ccccc3o2)nnc1N1CCOCC1	.	.	.	-21	.	.
COc1ccccc1NC(=O)NCCCN1CCN(c2cccc(Cl)c2)CC1	-16%	?	?	-3	-4%	?
CNC(=O)NC(=O)C(Cl)c1ccccc1 (stereo not given)	.	.	.	0	.	.
COCCNC(=O)/C(C#N)=C1\N=C(NC(=O)c2cccs2)c2ccccc21	-29%	8	2%	-1	-14%	7%
CCOc1ccc(NC(=S)/C(=C(\[O-])c2ccc(C)c([N+](=O)[O-])c2)[n+]2ccccc2)cc1	-17%	13	?	1	2%	15µM*
Cc1ccc2c(c1)C(c1ccncc1)=NNC(c1ccccc1)=N2	-39%	1	-12%	-5	-13%	2%
Cc1ccc(C(=O)c2sc(Nc3cc(Cl)ccc3C)nc2N)cc1	.	.	.	-2	.	.
O=C(NCC1CCCO1)c1cc2c([nH]c3ccccc32)c(-c2cccc(Cl)c2)n1 (stereo not given)	?	-65*	4.1µM*	1	-13%	2.3µM*
O=C(/C=C\Nc1ccc2c(c1)OCO2)c1ccccn1	1.1µM*	-23	-33%	3	2.2µM*	?
C/C(CCC(C)C)=N\NC(=S)NCc1ccccc1	4µM*	0	?	-2	?	?
O=C(Cc1ccccc1)Nc1ccccc1N1CCOCC1	-1%	16	12%	-3	1%	-26%
CCn1cnc2c1c(=O)n(CC(=O)Nc1cc(OC)cc(OC)c1)c(=O)n2Cc1ccccc1	.	.	.	1	.	.
Cc1cc2[nH]c(=O)c(=O)[nH]c2cc1S(=O)(=O)N(C)C1CCCCC1	-2%	36	21µM*	0	1%	21µM*
O=C(NCc1ccc2c(c1)OCO2)Nc1cccc2ccccc12	10%	18	-5%	-2	3%	-11%
CSCCC(NS(=O)(=O)c1ccc2c(c1)oc(=O)n2C)C(=O)N1CCN(c2cc(C)ccc2C)CC1 (stereo not given)	.	.	?	-5	.	23µM*
Cc1cccc(N2CCN(c3nc4ccc(Cl)cc4n4cnnc34)CC2)c1C	-1%	22	21µM*	2	?	?

Bioassay records: PubChem BioAssay, National Center for Advancing Translational Sciences (NCATS)
